Our source for the growth values is PubChem BioAssay (NCI).

Compounds without any hit were thinned out: in the full panel of roughly 83,000, 20% have a hit.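 Interpretation: 100, growth as untreated; towards 0, rising growth inhibition; 0, no net growth; 0 to -100, cell death. Compounds scoring below 10 were considered active.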 Unmarked numbers belong to inactive results. Calls of active or inactive are those of the source.

The first assay deals with 786-0 renal. As to the kind of experiment: NCI-60 one-dose screen, 48 h (100 = growth as untreated, 0 = no growth, -100 = all killed). Conditions: 10 µM.
On to `CCOC(=O)c1cc(-c2ccccc2)nc(N)n1`, for which the growth was 108%.
On the same count and under the same terms, the figure for `COc1cc(C)c2sc3ccccc3c(=O)c2c1NCCN(C)C` is 65.9%.
Same read-out and setting: the same measure for `C/C=C\COc1cc(C)c(Cl)cc1Cl`: 108%; for `NC(N)=NS(=O)(=O)c1ccc(Nc2ccc3nnc(-c4ccncc4)n3n2)cc1`: 104%.
For the compound `COc1ccc(C2C=C(c3ccc(Cl)c(Cl)c3)N=C3SC(C)=CN32)cc1` (stereo unspecified), the growth was 90.7%.
Same read-out and setting: the same measure for `CC(=O)OC1Oc2ccccc2-c2oc(=O)c(-c3ccc(F)cc3)cc21` (stereo unspecified): 95.4%.
On to `CS(=O)(=O)Nc1ccc(Nc2c3ccccc3nc3cc(Cl)ccc23)cc1`, for which the growth is 19.6%.
On the same count and under the same terms, the figure for `COc1cc2nc(Sc3sc(N)nc3C)n(-c3ccc(Oc4ccccc4)cc3)c(=O)c2cc1OC` is 80%; for `CCOC(=O)c1sc(NC(=O)c2cc(OC)c(OC)c(OC)c2)nc1C` it is 114%; for `O=C(Nc1ccc(OCc2nnc(-c3ccccc3)o2)c(F)c1)Nc1ccc(Cl)c(Cl)c1` it is 82.1%.
Still for that read-out and setting: the same measure for `COc1ccc(/C=C2\SC(=S)N(CCCN3CCOCC3)C2=O)c(OC)c1`: 106%; for `CCSc1nc2c([nH]1)c(=O)n(C)c(=S)n2C`: 100%; for `CCNC(=S)NN`: 99.5%.
Still for that read-out and setting: the figure for `COc1ccc(-c2ccc(-c3ccc(C(=N)N)c(F)c3)s2)cc1` is -82.5% (active); for `O=C(c1ccc(Cl)cc1)c1no[n+]([O-])c1C(=O)c1ccc(Cl)cc1` it is -34.5% (active).
Take `COc1cccc2c1O/C(=C\c1ccc([N+](=O)[O-])s1)C2=O`: the growth was 103%.
Still for that read-out and setting: the same measure for `NCCNc1ccc2cc(-c3nc4ccccc4[nH]3)c(=O)oc2c1`: 106%; for `Fc1ccc(Nc2ccnc(N3CCN(c4ccnc5cc(Cl)ccc45)CC3)n2)cc1`: 37.1%.
Turning to `Clc1cc(Cl)c(Cl)c(-c2nc(-c3cccnc3)cs2)c1`, the growth was 99.1%.
On to `CCCc1c(CC)c(=N)c2ccccc2n1C`, for which the growth was 41%.
The same measure, in the same setting: the figure for `N#CN1CC[C@H](C(=O)Nc2ncc(-c3ccccc3)s2)C1` is 3.56% (active); for `C[N+]1=C(/C=C/c2ccc(I)cc2)C(C)(C)c2ccccc21` it is 97.4%; for `Clc1cc(Cl)c(OCCCCCCN2CCNCC2)c(Cl)c1` it is 23.1%.
Same read-out and setting: the same measure for `COCCOC(=O)NC(=O)Nc1ccc(C(=O)c2ccc(Cl)cc2)cc1`: 47%; for `CCCCCCCCCCSC(=N)N` (tested in a mixture with another compound): 52.4%; for `COc1cc(-c2nc3ccccc3[nH]2)ccc1OCc1nnc(-c2ccc(Br)cc2)o1`: 90.2%.
Still for that read-out and setting: the same measure for `O=S(=O)(NCCO)c1ccc(OCCOc2ccc(S(=O)(=O)NCCO)cc2)cc1`: 96.9%; for `Cc1ccc([P+](Cc2ccccc2)(c2ccccc2)c2ccccc2)cc1`: 21.3%.
With `O=C(Nc1cccc(Cl)c1)OCC(COC(=O)Nc1cccc(Cl)c1)(COC(=O)Nc1cccc(Cl)c1)[N+](=O)[O-]`, the growth was 32.8%.
On the same count and under the same terms, the same measure for `COc1ccc(Cn2cc3c(c2-c2cc(OC)c(OC)c(OC)c2)CCc2cnoc2-3)cc1N`: 15.8%; for `COc1ccc(-c2nnc(SCC(=O)c3ccccc3)o2)cc1`: 79.4%; for `Cc1ccc([P+](Cc2ccc([N+](=O)[O-])cc2)(c2ccc(C)cc2)c2ccc(C)cc2)cc1`: 82.4%.
With `Cc1cc(Cl)ccc1Nc1nc(C(F)(F)F)ccc1C(=O)N/N=C/c1ccccc1Cl`, the growth is -40.1% (active).
The same measure, in the same setting: the same measure for `O=C(OCc1ncc(-c2ccc(C(F)(F)F)cc2)c(NC2CCCCCC2)n1)c1c(F)c(F)c(F)c(F)c1F`: 74.3%.
Same read-out and setting: the same measure for `O=C1CC(c2cccc(-c3cccnc3)c2)=Nc2ccc(Br)cc2N1`: 1.54% (active); for `c1ccc(OCCC[P+](c2ccccc2)(c2ccccc2)c2ccccc2)cc1`: 23.1%; for `COCCNCC(O)Cn1c2ccc(Cl)cc2c2cc(Cl)ccc21` (stereo unspecified): 21.9%.
The same measure, in the same setting: the figure for `Nc1cc2c(cc1Cl)-c1ccc(Cl)cc1C2=O` is 103%.

The next assay deals with COLO 205 colon. The description is as above. Conditions: 10 µM.
On to `CCOC(=O)c1cc(-c2ccccc2)nc(N)n1`, for which the growth was 114%.
Still for that read-out and setting: the same measure for `COc1cc(C)c2sc3ccccc3c(=O)c2c1NCCN(C)C`: 16.1%; for `C/C=C\COc1cc(C)c(Cl)cc1Cl`: 107%.
Consider `NC(N)=NS(=O)(=O)c1ccc(Nc2ccc3nnc(-c4ccncc4)n3n2)cc1`, for which the growth was 111%.
Same read-out and setting: the figure for `COc1ccc(C2C=C(c3ccc(Cl)c(Cl)c3)N=C3SC(C)=CN32)cc1` (stereo unspecified) is 104%; for `CC(=O)OC1Oc2ccccc2-c2oc(=O)c(-c3ccc(F)cc3)cc21` (stereo unspecified) it is 108%.
Same read-out and setting: the same measure for `CS(=O)(=O)Nc1ccc(Nc2c3ccccc3nc3cc(Cl)ccc23)cc1`: 43.1%; for `COc1cc2nc(Sc3sc(N)nc3C)n(-c3ccc(Oc4ccccc4)cc3)c(=O)c2cc1OC`: 76%.
Same read-out and setting: the same measure for `CCOC(=O)c1sc(NC(=O)c2cc(OC)c(OC)c(OC)c2)nc1C`: 122%; for `O=C(Nc1ccc(OCc2nnc(-c3ccccc3)o2)c(F)c1)Nc1ccc(Cl)c(Cl)c1`: 58.9%; for `COc1ccc(/C=C2\SC(=S)N(CCCN3CCOCC3)C2=O)c(OC)c1`: 108%.
With `CCSc1nc2c([nH]1)c(=O)n(C)c(=S)n2C`, the growth is 106%.
Take `CCNC(=S)NN`: the growth was 106%.
Still for that read-out and setting: the same measure for `COc1ccc(-c2ccc(-c3ccc(C(=N)N)c(F)c3)s2)cc1`: -71.1% (active); for `O=C(c1ccc(Cl)cc1)c1no[n+]([O-])c1C(=O)c1ccc(Cl)cc1`: 107%; for `COc1cccc2c1O/C(=C\c1ccc([N+](=O)[O-])s1)C2=O`: 67.3%.
In the case of `NCCNc1ccc2cc(-c3nc4ccccc4[nH]3)c(=O)oc2c1`, the growth is 104%.
Still for that read-out and setting: the figure for `Fc1ccc(Nc2ccnc(N3CCN(c4ccnc5cc(Cl)ccc45)CC3)n2)cc1` is 34.7%; for `Clc1cc(Cl)c(Cl)c(-c2nc(-c3cccnc3)cs2)c1` it is 57.1%; for `CCCc1c(CC)c(=N)c2ccccc2n1C` it is -18.5% (active).
The same measure, in the same setting: the same measure for `N#CN1CC[C@H](C(=O)Nc2ncc(-c3ccccc3)s2)C1`: -63.3% (active).
Still for that read-out and setting: the figure for `C[N+]1=C(/C=C/c2ccc(I)cc2)C(C)(C)c2ccccc21` is 95%; for `Clc1cc(Cl)c(OCCCCCCN2CCNCC2)c(Cl)c1` it is -71.3% (active).
As for `COCCOC(=O)NC(=O)Nc1ccc(C(=O)c2ccc(Cl)cc2)cc1`, the growth was 13.4%.
Take `CCCCCCCCCCSC(=N)N` (tested in a mixture with another compound): the growth was -59.2% (active).
Still for that read-out and setting: the same measure for `COc1cc(-c2nc3ccccc3[nH]2)ccc1OCc1nnc(-c2ccc(Br)cc2)o1`: 91.2%; for `O=S(=O)(NCCO)c1ccc(OCCOc2ccc(S(=O)(=O)NCCO)cc2)cc1`: 104%.
`Cc1ccc([P+](Cc2ccccc2)(c2ccccc2)c2ccccc2)cc1`: the growth was -68.9% (active).
Same read-out and setting: the figure for `O=C(Nc1cccc(Cl)c1)OCC(COC(=O)Nc1cccc(Cl)c1)(COC(=O)Nc1cccc(Cl)c1)[N+](=O)[O-]` is 35.5%; for `COc1ccc(Cn2cc3c(c2-c2cc(OC)c(OC)c(OC)c2)CCc2cnoc2-3)cc1N` it is -29.1% (active).
Same read-out and setting: the figure for `COc1ccc(-c2nnc(SCC(=O)c3ccccc3)o2)cc1` is 107%; for `Cc1ccc([P+](Cc2ccc([N+](=O)[O-])cc2)(c2ccc(C)cc2)c2ccc(C)cc2)cc1` it is 7.68% (active); for `Cc1cc(Cl)ccc1Nc1nc(C(F)(F)F)ccc1C(=O)N/N=C/c1ccccc1Cl` it is 4.36% (active).
Turning to `O=C(OCc1ncc(-c2ccc(C(F)(F)F)cc2)c(NC2CCCCCC2)n1)c1c(F)c(F)c(F)c(F)c1F`, the growth was 59.2%.
Still for that read-out and setting: the same measure for `O=C1CC(c2cccc(-c3cccnc3)c2)=Nc2ccc(Br)cc2N1`: 61.1%; for `c1ccc(OCCC[P+](c2ccccc2)(c2ccccc2)c2ccccc2)cc1`: -35.6% (active); for `COCCNCC(O)Cn1c2ccc(Cl)cc2c2cc(Cl)ccc21` (stereo unspecified): -67.9% (active).
Regarding `Nc1cc2c(cc1Cl)-c1ccc(Cl)cc1C2=O`, the growth was 95.1%.
